Here are results for 63 compounds from PubChem BioAssay AID504467 (National Center for Advancing Translational Sciences (NCATS), 2011).

Hit rate of the full screen: of about 330,000 compounds, about 7,700 (2.3%) were called active. Roughly 26% stayed inconclusive and do not appear here. What follows is part of a selection rich in actives, with near analogues and random picks from the rest. Values without a mark were called inactive. Calls follow the shape of the dose curve; as a rule, active = well fitted inhibition curve with a large enough effect; inconclusive = small, poorly fitted or top-dose-only effect, or effect the other way; inactive = flat fitted curve, though single readings scatter.
% is scaled to controls: 0 for no effect and ±100 for the full control effect; potency is read from the fitted curve at half-maximal effect.

The assay in a line: qHTS screen for small molecules that inhibit ELG1-dependent DNA repair in human embryonic kidney (HEK293T) cells expressing luciferase-tagged ELG1. Also: nearly all actives have a fitted effect of over 55% in size. As to conditions: HEK293T ELG1-luciferase reporter, luminescence, 16 h, DNA damage induced by 5-fluorouridine; series mostly up to 46.1 µM; activity change, negative = inhibition: at the top concentration. An outline of the steps: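 Quantitative HTS, concentration-response format. 2,000 cells/well co-treated with 5-fluorouridine and compound, 16 hr in 5% CO2 at 37 °C; ONE-Glo luminescence read after 30 min.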
Background: Quantitative high-throughput screening tests each substance at several concentrations.
In the case of `CC(=O)c1ccc(N2CCN(C(=O)c3ccc(Cl)c(S(=O)(=O)NC4CC4)c3)CC2)c(F)c1`, the “activity change, negative = inhibition” value is -29.7%. Turning to `C/C(=N/NC(=O)c1ccncc1)c1ccc2c(c1)OCO2`, the “activity change, negative = inhibition” value was 0%.

`COc1cccc(N(CC(=O)NC2CCCCCC2)S(=O)(=O)c2ccccc2)c1`: the “activity change, negative = inhibition” value was 8.34%. Regarding `CCN(CC)P(=O)(Nc1ccc(SC(F)F)cc1)c1ccc(N(C)C)cc1NC(=O)c1ccco1` (stereo not drawn), the Potency is 7.3 µM (active).

On to `Cc1onc(-c2c(F)cccc2Cl)c1C(=O)OCC(=O)N1C(C)CCCC1C` (stereo not drawn), for which the “activity change, negative = inhibition” value is -14.7%.

In the case of `CC(=O)N1CCCc2cc(S(=O)(=O)CCC(=O)N3CCN(c4ccccc4)CC3)ccc21`, the “activity change, negative = inhibition” value was -11.5%. Still for that read-out and setting: next, `O=C(N/N=C/C=C/c1ccccc1)C1CC1(c1ccccc1)c1ccccc1` (stereo not drawn): 3.5%. In the case of `CN(C)/N=C/c1cc(Cl)cc([N+](=O)[O-])c1O`, the “activity change, negative = inhibition” value was 6.41%.

In the case of `C/C(N)=C(/C#N)C(=O)COC(=O)c1cc(-c2cccc(Br)c2)nc2ccccc12`, the Potency is 11.6 µM (active).

As to `Cc1c(C(=O)N2CCOCC2)[nH]c2ccc(OCc3ccccc3)cc12`, the Potency is 18.4 µM (active).

Regarding `Cc1ccc2c(c1)C1CN(C)CCC1N2S(=O)(=O)c1cccc(F)c1` (stereo not drawn), the “activity change, negative = inhibition” value is 10.5%.

`CCOC(=O)C1=C(C)Nc2nc3ccccc3n2C1c1cccs1` (stereo not drawn): the “activity change, negative = inhibition” value is -0.153%. Take `CC1(c2ccc3ccccc3c2)NC(=O)N(CC(N)=O)C1=O` (stereo not drawn): the “activity change, negative = inhibition” value is -0.705%. Still for that read-out and setting: with `CC(CCc1ccccc1)NC(=O)c1cnc(Cl)c(Cl)c1` (stereo not drawn) the figure was -6.26%; with `COc1ccc(CCNc2nc3ccc(C)cc3n3cnnc23)cc1OC`, -17.1%. For the compound `COC(=O)[C@]1(C)N[C@H](CN(C)C(=O)c2ccc(C(C)(C)C)cc2)[C@@H]2C(=O)N(C)C(=O)[C@@H]21`, the “activity change, negative = inhibition” value was 9.59%. Consider `Cc1ccc(S(=O)(=O)N2CCCC(C(=O)N3CCN(C)CC3)C2)cc1` (stereo not drawn), for which the “activity change, negative = inhibition” value was -5.55%. In the case of `COc1ccc(NC(=O)CNC(=O)Cc2ccccc2)cc1OC`, the “activity change, negative = inhibition” value was 1.57%. Regarding `Cc1ccc(C2=NN(C(=O)COc3ncnc4ccccc34)C(c3ccco3)C2)cc1` (stereo not drawn), the “activity change, negative = inhibition” value was 6.64%.

As for `COc1ccc(Cl)cc1NC(=O)CN(C)C(=O)c1ccc2n[nH]nc2c1`, the “activity change, negative = inhibition” value is 14.2%. In the case of `CC(OC(=O)c1ccc([N+](=O)[O-])cc1)C(=O)NCC1CCCCC1` (stereo not drawn), the “activity change, negative = inhibition” value is -18.6%.

For `Cn1c(=O)c2sccc2n(Cc2ccc(Br)cc2)c1=O`, the “activity change, negative = inhibition” value was 16.2%.

In the case of `CC1CN(S(=O)(=O)c2ccc(C(=O)NN3CCN(C)CC3)cc2)CC(C)O1` (stereo not drawn), the “activity change, negative = inhibition” value was 8.64%. Same read-out and setting: with `Cc1cccc(NS(=O)(=O)c2ccc(C)c(C(=O)NCC(c3ccccc3)N(C)C)c2)c1` (stereo not drawn) the figure was 1.94%; with `Cc1ccc(NC(=O)COC(=O)C2CC2)cc1S(=O)(=O)N1CCOCC1`, 10.1%; with `CC(=O)c1ccc(S(=O)(=O)N(C)CCCC(=O)N(C)Cc2ccccc2F)cc1`, -16.6%. In the case of `COc1ccc(/C=C/C(=O)NC(=S)N2CCCC(C(N)=O)C2)cc1` (stereo not drawn), the “activity change, negative = inhibition” value was 12.9%. On to `NS(=O)(=O)c1cccnc1Nc1cccc(Cl)c1`, for which the “activity change, negative = inhibition” value was 7.92%. For `COc1ccc(S(=O)(=O)N2CCN(CC(=O)N3CCOCC3)CC2)cc1OC`, the “activity change, negative = inhibition” value was 11.6%. Regarding `CCN(CC)CCCNC(=O)c1c(O)c2cc(F)cc3c2n(c1=O)C(C)CC3` (stereo not drawn), the “activity change, negative = inhibition” value was 14.1%. Take `Cc1ccc(S(=O)(=O)N2CCC(C)CC2)cc1C(=O)NCc1ccccn1`: the “activity change, negative = inhibition” value is -0.498%. For the compound `CCC1(C)NC(=O)N(CC(=O)N2CCN(c3cccc(Cl)c3)CC2)C1=O` (stereo not drawn), the “activity change, negative = inhibition” value was -7.61%. Consider `O=C(Nc1nc2ccc(S(=O)(=O)N3CCCC3)cc2s1)C1CCCO1` (stereo not drawn), for which the “activity change, negative = inhibition” value was -0.48%. With `CC(C)(C)c1ccc(C(=O)NCCC(=O)NCc2ccco2)cc1`, the Potency was 5.8 µM (active).

`CCOc1ccccc1-c1cc(C(=O)N/N=C(\C)c2cccnc2)c2ccccc2n1`: the “activity change, negative = inhibition” value is -12.8%. Still for that read-out and setting: next, `COCCn1cnc2c1c(=O)n(Cc1ccc(Br)cc1)c(=O)n2Cc1ccccc1`: -9.32%. In the case of `O=C(NCCc1ccccn1)c1cc(-c2ccc(Cl)cc2)nc2ccccc12`, the Potency is 23.1 µM (active).

With `COc1ccc(-c2oc3ncnc(NCCCO)c3c2-c2ccc(OC)cc2)cc1`, the Potency was 18.3 µM (active). For the compound `CCN(CC(=O)Nc1ccc2c(c1)OCO2)S(=O)(=O)c1ccccc1`, the “activity change, negative = inhibition” value was 1.72%. For `Cc1cccc2cc(CN(Cc3cccs3)C(=S)NCc3ccco3)c(=O)[nH]c12`, the Potency was 20.6 µM (active).

In the case of `Oc1ccc(N=Cc2c(O)ccc3ccccc23)cc1`, the “activity change, negative = inhibition” value is -21.1%.

As to `CCc1nn(CCCC(=O)Nc2ccc(C)cc2C)c(=O)c2cc3occc3n12`, the “activity change, negative = inhibition” value is 2.59%. As for `CCCc1cc(=S)n2c([nH]c3ccccc32)c1C#N`, the Potency was 16.4 µM (active).

For the compound `COc1ccc(C2=Nn3c(nnc3-c3ccccc3OC)SC2)cc1OC1CCCC1`, the Potency was 20.6 µM (active).

For the compound `CCCN(C(=O)c1nc2nccc(C)n2n1)c1c(N)n(Cc2ccccc2)c(=O)[nH]c1=O`, the “activity change, negative = inhibition” value is 7.75%. For `CCC(=O)Nc1ccc2c(c1)nc(CCN1CCN(c3ccccn3)CC1)n2C`, the “activity change, negative = inhibition” value is -15.2%. Still for that read-out and setting: next, `COc1ccc2[nH]c3c(c2c1)CCN1C(=O)C(CC(=O)NCCc2ccccn2)C[C@H](C(=O)N2CCOCC2)[C@@]31C` (stereo partly drawn): 12.1%. Consider `COC(=O)c1ccc(CN2CCCC(C(=O)Nc3cccc(-n4cnnn4)c3)C2)cc1` (stereo not drawn), for which the Potency is 16.4 µM (active). As to `COc1ccc(-c2cc(C(=O)n3cnc4ccccc43)c3ccccc3n2)cc1`, the “activity change, negative = inhibition” value is 22%. On to `COc1ccc(-c2csc(NC(=O)c3ccc(N4C(=O)CCC4=O)cc3)n2)cc1OC`, for which the “activity change, negative = inhibition” value was 11.1%. Take `CCn1cc(C(=O)NCC2CCCO2)c(=O)c2cc(S(=O)(=O)N3CCCCC3)ccc21` (stereo not drawn): the “activity change, negative = inhibition” value is -15.3%. On to `COC(=O)[C@]1(Cc2ccccc2)N[C@H](CN(C)S(=O)(=O)c2ccc(OC(F)(F)F)cc2)[C@@H]2C(=O)N(Cc3ccccc3)C(=O)[C@@H]21`, for which the “activity change, negative = inhibition” value was 1.29%.

Take `COC(=O)c1ccc(C(=O)NC2CC(C)(C)Cc3c2cnn3-c2ccc(F)cc2)nc1` (stereo not drawn): the “activity change, negative = inhibition” value is 7.96%. On the same count and under the same terms, next, `CN(CC(=O)Nc1cccc(F)c1)C(=O)C1=COCCO1`: 1.14%. `COCCOC(=O)C1=C(C)N=c2s/c(=C\c3cccs3)c(=O)n2C1c1cccs1` (stereo not drawn): the Potency was 14.6 µM (active). Turning to `CCc1cc2c(NC3CCCC3)ncnc2s1`, the “activity change, negative = inhibition” value was 4.18%. In the case of `Cn1c(=O)n(C)c2cc(S(=O)(=O)Nc3ccc(F)cc3)ccc21`, the “activity change, negative = inhibition” value is -1.4%. Turning to `COc1ccc(-c2nn(C)c(=O)c3ccccc23)cc1CNC(=O)C1CCCCC1`, the Potency is 20.6 µM (active). For the compound `CCOc1ccc(CCNC(=O)COC(=O)c2ccc(F)c(S(=O)(=O)N3CCOCC3)c2)cc1OCC`, the “activity change, negative = inhibition” value is 5.86%.

For the compound `O=C(CSc1ncn[nH]1)Nc1ccc(Br)cc1Br`, the “activity change, negative = inhibition” value was 18%. For `Cn1c(=O)c2c(nc(NCCc3ccccc3)n2Cc2ccccc2)n(C)c1=O`, the Potency was 23.1 µM (active). For the compound `Cc1cc(C)c(S(=O)(=O)NCC(c2ccc3c(c2)OCO3)N2CCOCC2)c(C)c1` (stereo not drawn), the “activity change, negative = inhibition” value is -0.27%.

Take `CCCCN1C(=O)C(C)=C(C)C1OCCc1ccc(OC)c(OC)c1` (stereo not drawn): the “activity change, negative = inhibition” value was -6.77%.
